# Results filed as inconclusive are left out. Activity calls are given as the source filed them. Rule for the calls, unless noted: active = hit-call score of the fitted dose curve at least 0.9, where 1 is the maximum; inconclusive = response in the unintended direction; inactive = score below 0.9.
# Tests used:
# [1] = ACEA_ER_AUC_viability: ACEA Biosciences xCELLigence Real-Time Cell Analysis on Estrogen Receptor Agonism for Viability (AID 2283782);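 note: continuous compound exposure with impedance area under curve over 80 h; hit means loss of impedance signal meaning reduced cell growth or viability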
# Method in brief: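 T47D cells preconditioned in phenol red-free RPMI with charcoal-stripped FBS, then dosed with 8-point 1:4 series from 100 uM (up to 0.5% DMSO). Impedance monitored up to ~80 h; area-under-curve loss versus DMSO taken as viability.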
# [2] = biological target: Cellular tumor antigen p53 (Homo sapiens) (UniProt P04637); assay: TOX21_p53_BLA_p4_ratio: Tox21 HCT-116 p53 Agonism Beta-lactamase Assay, Ratio, Phase 4 (AID 2283601)
# Method in brief: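 HCT-116 p53 beta-lactamase reporter cells (4000/well) preincubated 5 h, then compound (217-fold dilution of DMSO stock) for 16 h at 37C. CCF4-AM substrate added 2 h at room temperature; 460/530 nm emission ratio fitted upward versus DMSO.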
# [3] = CEETOX_H295R_MTT_cell_viability: Viability Assessment in the CeeTox HT-H295R MTT Assay (AID 2283718; active = hit-call score of the fitted dose curve at least 0.9, where 1 is the maximum; inactive = score below 0.9)
# Method in brief: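 Human H295R adrenal cells, prestimulated 48 h with 10 uM forskolin, were exposed 48 h to chemicals in 0.1% DMSO. Viability was measured in the same wells by MTT (0.5 mg/ml, 4 h, 37 C), absorbance 570/650 nm, as percent of controls.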
# [4] = CEETOX_H295R_11DCORT_noMTC: CeeTox H295R High-throughput Steroidogenesis Assay for 11-Deoxycortisol (11DCORT), maximum tolerated concentration (MTC) filtered results only (AID 2283911; active = hit-call score of the fitted dose curve at least 0.9, where 1 is the maximum; inactive = score below 0.9); details: actives raise or lower the signal
# Method in brief: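 Readout is 11-deoxycortisol in culture medium by reverse-phase HPLC with MS/MS, after 48 h chemical treatment of forskolin-primed H295R cells. Values are relative to DMSO and unfiltered for cytotoxicity.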
# [5] = CEETOX_H295R_OHPREG_noMTC: CeeTox H295R High-throughput Steroidogenesis Assay for OH-Pregnenolone (OHPREG), maximum tolerated concentration (MTC) filtered results only (AID 2283912; active = hit-call score of the fitted dose curve at least 0.9, where 1 is the maximum; inactive = score below 0.9); details: actives raise or lower the signal
# Method in brief: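 H295R cells prestimulated 48 h with 10 uM forskolin, then exposed 48 h to compound (0.1% DMSO). 17alpha-hydroxypregnenolone in medium measured by MTBE extraction and HPLC-MS/MS; bidirectional fit vs DMSO, concentrations not MTT/MTC-filtered.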
# [6] = CEETOX_H295R_OHPROG_noMTC: CeeTox H295R High-throughput Steroidogenesis Assay for OH-Progesterone (OHPROG), maximum tolerated concentration (MTC) filtered results only (AID 2283914; active = hit-call score of the fitted dose curve at least 0.9, where 1 is the maximum; inactive = score below 0.9); details: actives raise or lower the signal
# Method in brief: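 H295R cells prestimulated 48 h with 10 uM forskolin, then exposed 48 h to chemical (0.1% DMSO final). 17alpha-hydroxyprogesterone in medium quantified by HPLC-MS/MS after MTBE extraction; bidirectional fitting versus DMSO, concentrations not MTC-filtered.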
# [7] = CEETOX_H295R_ANDR_noMTC: CeeTox H295R High-throughput Steroidogenesis Assay for Androstenedione (ANDR), maximum tolerated concentration (MTC) filtered results only (AID 2283915; active = hit-call score of the fitted dose curve at least 0.9, where 1 is the maximum; inactive = score below 0.9); details: actives raise or lower the signal
# Method in brief: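 H295R cells, passage 10 or below, prestimulated 48 h with 10 uM forskolin, then exposed 48 h to chemical in 0.1% DMSO. Medium androstenedione extracted with MTBE, quantified by HPLC-MS/MS; concentrations not MTC-filtered; bidirectional fit versus DMSO.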
# [8] = CEETOX_H295R_CORTISOL_noMTC: CeeTox H295R High-throughput Steroidogenesis Assay for Cortisol, maximum tolerated concentration (MTC) filtered results only (AID 2283916; active = hit-call score of the fitted dose curve at least 0.9, where 1 is the maximum; inactive = score below 0.9); details: actives raise or lower the signal
# Method in brief: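 H295R human adrenal cells prestimulated 48 h with 10 uM forskolin, then exposed 48 h to chemical in 0.1% DMSO; cortisol in medium quantified by HPLC-MS/MS; bidirectional fit vs DMSO baseline, concentrations not MTT-filtered for MTC.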
# [9] = CEETOX_H295R_CORTIC_noMTC: CeeTox H295R High-throughput Steroidogenesis Assay for Corticosterone (CORTIC), maximum tolerated concentration (MTC) filtered results only (AID 2283917; active = hit-call score of the fitted dose curve at least 0.9, where 1 is the maximum; inactive = score below 0.9); details: actives raise or lower the signal
# Method in brief: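 H295R adrenal cells pre-stimulated 48 h with 10 uM forskolin, then exposed 48 h to chemical in 0.1% DMSO; corticosterone in medium quantified by HPLC-MS/MS, fitted bidirectionally versus DMSO without MTT-based concentration filtering.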
# [10] = CEETOX_H295R_DOC_noMTC: CeeTox H295R High-throughput Steroidogenesis Assay for DOC, maximum tolerated concentration (MTC) filtered results only (AID 2283918; active = hit-call score of the fitted dose curve at least 0.9, where 1 is the maximum; inactive = score below 0.9); details: actives raise or lower the signal
# Method in brief: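 H295R cells prestimulated 48 h with 10 uM forskolin, then exposed 48 h to chemical in 0.1% DMSO. 11-Deoxycorticosterone in medium measured by MTBE extraction and HPLC-MS/MS; bidirectional fit vs DMSO, no MTC filter.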
# [11] = CEETOX_H295R_ESTRADIOL_noMTC: CeeTox H295R High-throughput Steroidogenesis Assay for Estradiol, maximum tolerated concentration (MTC) filtered results only (AID 2283919; active = hit-call score of the fitted dose curve at least 0.9, where 1 is the maximum; inactive = score below 0.9); details: actives raise or lower the signal
# Method in brief: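 H295R human adrenal cells pre-stimulated 48 h with 10 uM forskolin, then exposed 48 h to chemical (0.1% DMSO final). Estradiol in medium measured by HPLC-MS/MS after MTBE extraction and dansyl derivatization; bidirectional fit versus DMSO, concentrations not MTT-filtered.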
# [12] = CEETOX_H295R_PROG_noMTC: CeeTox H295R High-throughput Steroidogenesis Assay for Progesterone (PROG), maximum tolerated concentration (MTC) filtered results only (AID 2283920; active = hit-call score of the fitted dose curve at least 0.9, where 1 is the maximum; inactive = score below 0.9); details: actives raise or lower the signal
# Method in brief: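 H295R cells, prestimulated 48 h with 10 uM forskolin, exposed 48 h to chemical in 0.1% DMSO. Medium progesterone quantified by MTBE extraction and HPLC-MS/MS; bidirectional fit versus DMSO, concentrations not MTT-filtered.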
# [13] = CEETOX_H295R_ESTRONE_noMTC: CeeTox H295R High-throughput Steroidogenesis Assay for Estrone, maximum tolerated concentration (MTC) filtered results only (AID 2283921; active = hit-call score of the fitted dose curve at least 0.9, where 1 is the maximum; inactive = score below 0.9); details: actives raise or lower the signal
# Method in brief: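 H295R cells prestimulated 48 h with 10 uM forskolin, then exposed 48 h to chemical in 0.1% DMSO; medium estrone measured by HPLC-MS/MS after MTBE extraction and dansyl derivatization, fitted bidirectionally versus DMSO without MTT-based MTC filtering.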
# [14] = CEETOX_H295R_TESTO_noMTC: CeeTox H295R High-throughput Steroidogenesis Assay for Testosterone (TESTO), maximum tolerated concentration (MTC) filtered results only (AID 2283924; active = hit-call score of the fitted dose curve at least 0.9, where 1 is the maximum; inactive = score below 0.9); details: actives raise or lower the signal
# Method in brief: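 H295R cells prestimulated 48 h with 10 uM forskolin, then exposed 48 h to chemicals in 0.1% DMSO final. Testosterone in medium quantified by MTBE extraction and HPLC-MS/MS; bidirectional fit versus DMSO, concentrations […] filtered by MTT-based maximum tolerated concentration.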
# [15] = system: Thyroperoxidase (TPO), gene 54314; assay: CCTE_Simmons_AUR_rTPO: CCTE's Amplex UltraRed Assay for Thyroperoxidase (TPO) Inhibition, Simmons Lab (AID 2283662);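 for AC50: potency for loss of signal meaning inhibition of peroxidase activity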
# Method in brief: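 Rat thyroid microsomes (5 ug protein) were incubated with test compound (8 concentrations, 5 nM–87.5 uM final, 0.5% DMSO), 25 uM Amplex UltraRed and 300 uM H2O2 in 200 mM phosphate buffer for 30 min at 37C in the dark; fluorescence read at 544/590 nm.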
# [16] = biological target: Luciferin 4-monooxygenase (Photinus pyralis) (UniProt P08659); assay: CCTE_Simmons_QuantiLum_inhib_2: CCTE's Firefly Luciferase Inhibition Assay, Simmons Lab (AID 2283767)
# Method in brief: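 Counter-screen for nonspecific enzyme inhibition: purified firefly luciferase incubated 30 min at 37C with chemicals up to 87.5 uM final, then luminescence measured after luciferin/dATP injection; activity fitted against DMSO baseline.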
# [17] = TOX21_p53_BLA_p5_viability: Viability Assessment in the Tox21 HCT-116 p53 Agonism Beta-lactamase Assay, Phase 5 (AID 2283600)
# Method in brief: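 Counter-readout for cytotoxicity: ATP-dependent luminescence from CellTiter-Glo, read in the beta-lactamase wells after 30 min at RT, following a 16 h compound exposure at 37C.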
# [18] = CCTE_Simmons_CellTiterGLO_HEK293T: Viability Assessment in CCTE's Assays for Thyroperoxidase (TPO) Inhibition, Simmons Lab (AID 2283665);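 note: cells exposed to compound for 24 h before readout; actives reduce ATP signal below DMSO vehicle meaning cytotoxicity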
# Method in brief: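 Cytotoxicity counter-screen: human HEK293T cells in low-serum (1% FBS) medium receive test chemical, 5 nM to 87.5 uM final, for 24 h; ATP is quantified by luciferase luminescence.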
# Sequence of Cellular tumor antigen p53 (Homo sapiens) (P04637 whole entry, looked up): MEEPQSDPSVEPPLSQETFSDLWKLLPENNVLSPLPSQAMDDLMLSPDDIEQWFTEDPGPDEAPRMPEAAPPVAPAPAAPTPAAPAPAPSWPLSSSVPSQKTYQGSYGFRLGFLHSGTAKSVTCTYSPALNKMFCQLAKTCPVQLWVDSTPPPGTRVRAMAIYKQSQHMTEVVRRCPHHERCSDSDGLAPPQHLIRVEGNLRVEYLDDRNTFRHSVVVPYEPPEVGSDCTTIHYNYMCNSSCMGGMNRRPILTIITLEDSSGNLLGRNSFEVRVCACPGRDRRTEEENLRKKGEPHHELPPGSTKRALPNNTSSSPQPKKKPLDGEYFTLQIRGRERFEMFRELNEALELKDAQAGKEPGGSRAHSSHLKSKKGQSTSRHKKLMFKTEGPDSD
# Sequence of Luciferin 4-monooxygenase (Photinus pyralis) (P08659 whole entry, looked up): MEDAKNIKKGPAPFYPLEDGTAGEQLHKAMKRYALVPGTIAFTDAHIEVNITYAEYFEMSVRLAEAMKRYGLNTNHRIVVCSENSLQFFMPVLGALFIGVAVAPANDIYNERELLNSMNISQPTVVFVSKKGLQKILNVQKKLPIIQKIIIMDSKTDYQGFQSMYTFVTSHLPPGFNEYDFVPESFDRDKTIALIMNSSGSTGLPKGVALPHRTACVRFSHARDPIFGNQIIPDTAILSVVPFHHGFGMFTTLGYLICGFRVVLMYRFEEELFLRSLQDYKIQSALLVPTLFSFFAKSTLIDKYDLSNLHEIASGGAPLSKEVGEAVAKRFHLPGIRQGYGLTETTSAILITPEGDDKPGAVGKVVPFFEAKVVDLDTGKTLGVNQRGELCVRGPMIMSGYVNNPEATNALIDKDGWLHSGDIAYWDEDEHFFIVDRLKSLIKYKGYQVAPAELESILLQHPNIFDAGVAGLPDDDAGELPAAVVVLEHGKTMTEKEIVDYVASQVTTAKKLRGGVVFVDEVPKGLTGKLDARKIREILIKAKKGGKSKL
compound,measurement,setting,value
O=C(O)c1c(Cl)ccc(Cl)c1Cl,outcome,[1],inactive
CNC(=O)N(c1ccccc1)c1ccccc1,outcome,[2],inactive
CS(=O)(=O)OCCOS(C)(=O)=O,outcome,[3],inactive
same,outcome,[4],inactive
same,outcome,[5],inactive
same,outcome,[6],inactive
same,outcome,[7],inactive
same,outcome,[8],inactive
same,outcome,[9],inactive
same,outcome,[10],inactive
same,outcome,[11],inactive
same,outcome,[12],inactive
same,outcome,[13],inactive
same,outcome,[14],inactive
C1CCC2(CCCCO2)OC1,outcome,[1],inactive
C=CC1CNC(=S)O1 (stereo not drawn),AC50,[15],10.6 µM (active)
same,outcome,[16],inactive
CCOC(=O)/C=C/C(=O)OCC,outcome,[17],inactive
same,outcome,[2],inactive
CC(=O)OC(C)OC(C)=O,outcome,[17],inactive
same,outcome,[2],inactive
CC1(C)CC(O)CC(C)(C)N1,outcome,[2],inactive
Cn1c(=S)[nH]c2ccccc21,AC50,[15],0.503 µM (active)
same,outcome,[16],inactive
O=c1[nH]c2ccccc2s1,AC50,[15],31.3 µM (active)
same,outcome,[16],inactive
Cc1ccc(C=C2C(=O)C3(C)CCC2C3(C)C)cc1 (stereo not drawn),outcome,[15],inactive
same,AC50,[18],15.3 µM (active)

# Source: PubChem BioAssay (EPA / NIEHS)
